According to PubChem BioAssay (NCATS):
Inconclusive results are not listed. A call without a number means that no potency is given here. Activity calls are given as the source filed them. Unless noted, the call rests on the fitted dose curve; in most records, active means well fitted curve in the direction sought with a large enough effect; inconclusive means small, poorly fitted or top-dose-only effect, or another doubt; inactive means no such curve, though single readings can be large; an effect the other way counts as inactive or inconclusive.

Key:
[1] = target: Calcium and integrin-binding protein 1 (Homo sapiens) (UniProt Q99828); test: Primary qHTS for Identification of Calcium Integrin Binding Protein 1 (CIB1) Competitor (AID 1508620); details: CIB1-GST / FITC-alphaIIb peptide fluorescence polarization; series mostly up to 57.7 µM;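 further: GST tagged CIB1 binding a fluorescein labelled alphaIIb integrin peptide tracer; top concentration of the series differs between compounds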
Calcium and integrin-binding protein 1 (Homo sapiens), sequence (Q99828 whole entry, looked up): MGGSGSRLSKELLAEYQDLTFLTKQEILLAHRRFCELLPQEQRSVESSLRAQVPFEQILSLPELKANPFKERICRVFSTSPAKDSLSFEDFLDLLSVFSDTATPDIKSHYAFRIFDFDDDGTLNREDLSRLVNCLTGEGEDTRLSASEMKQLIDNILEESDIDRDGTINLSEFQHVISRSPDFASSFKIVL
How it was run: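 Fluorescence polarization competition: CIB1-GST (1 uM final) preincubated with compound 15 min at room temperature, then FITC-labeled alphaIIb peptide (100 nM final) added for another 15 min. Polarization read at Ex 480/Em 540.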

[2] = target: Cytochrome P450 2D6 (Homo sapiens) (UniProt P10635); test: Cytochrome P450 family 2 subfamily D member 6 (CYP2D6) small molecule antagonists: luciferase biochemical (cell-free) qHTS assay (AID 1645840; active means well fitted curve in the direction sought with a large enough effect in the repeat runs; an effect the other way counts as inactive or inconclusive; further: nearly all actives have a fitted effect of over 55% in size; further: potency means the concentration at half of the fitted maximal effect); details: P450-Glo CYP2D6 enzyme, luciferin luminescence, 1 h; series mostly up to 57.4 µM
Cytochrome P450 2D6 (Homo sapiens), sequence (P10635 whole entry, looked up): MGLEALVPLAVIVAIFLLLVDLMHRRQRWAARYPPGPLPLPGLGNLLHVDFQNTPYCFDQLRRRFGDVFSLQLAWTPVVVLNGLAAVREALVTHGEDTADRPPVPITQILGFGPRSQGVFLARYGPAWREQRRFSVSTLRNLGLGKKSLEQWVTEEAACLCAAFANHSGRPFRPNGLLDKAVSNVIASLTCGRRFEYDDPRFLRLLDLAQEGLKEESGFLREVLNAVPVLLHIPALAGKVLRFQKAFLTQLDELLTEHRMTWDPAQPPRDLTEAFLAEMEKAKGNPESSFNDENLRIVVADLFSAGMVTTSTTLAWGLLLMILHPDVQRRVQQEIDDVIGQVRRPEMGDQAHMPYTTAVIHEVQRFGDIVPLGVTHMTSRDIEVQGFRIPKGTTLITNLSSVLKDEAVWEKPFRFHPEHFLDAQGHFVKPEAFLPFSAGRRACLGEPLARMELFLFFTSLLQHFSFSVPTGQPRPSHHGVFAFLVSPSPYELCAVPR
How it was run: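 P450-Glo CYP2D6 system: proluciferin substrate converted by enzyme to luciferin, read by luminescence proportional to activity. Enzyme-substrate mix with compound 10 min at room temperature, then NADPH regeneration 1 h before detection reagent.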

[3] = Primary qHTS for small molecule stabilizers of the endoplasmic reticulum resident proteome: Secreted ER Calcium Modulated Protein (SERCaMP) assay (AID 1508630); details: SH-SY5Y GLuc-SERCaMP (Gaussia luciferase released on ER calcium loss) secretion, thapsigargin, luminescence; series mostly up to 38.4 µM
How it was run: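 The SH-SY5Y reporter protocol was run at 3 concentrations up to 38.3 uM (primary) or 11 concentrations (follow-up): 16 h compound, 100 nM thapsigargin for 4 h, then extracellular luciferase luminescence.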

Compound	Potency [1]	Potency [2]	outcome [3]
CC1=C(C(=O)Nc2cc3cn[nH]c3cc2F)C(c2ccc(Cl)cc2F)N=C(c2ccnc(Cl)c2)N1 (centres undefined)	inactive	6.74 µM (active)	–
Cn1cc(CNCC2CCN(c3ncc(C(=O)NO)cn3)CC2)c2ccccc21	inactive	3.38 µM (active)	inactive
Cc1ncc(-c2ccnc(Nc3ccc(S(C)(=O)=O)cc3)n2)n1C(C)C	inactive	inactive	inactive
c1ccc2c(Oc3nc(Nc4ccc(N5CCOCC5)cc4)c4ncn(C5CCCCC5)c4n3)cccc2c1	inactive	inactive	inactive
O=C(Nc1ccc(Oc2ccnc3[nH]ccc23)c(F)c1)c1cccn(-c2ccc(F)cc2)c1=O	inactive	inactive	inactive
Nc1ccc(C(=O)Nc2cccc(-c3nc(N4CCOCC4)c4oc5ncccc5c4n3)c2)cn1	–	–	inactive
COc1cccc2c1C(=O)c1c(O)c3c(c(O)c1C2=O)C[C@@](O)(C(=O)CO)C[C@@H]3O[C@H]1C[C@H](N)[C@@H](O)[C@H](C)O1	–	–	inactive
FC(F)c1nc2ccccc2n1-c1nc(N2CCOCC2)nc(N2CCOCC2)n1	inactive	inactive	inactive
C=CC(=O)Nc1ccc2ncnc(Nc3ccc(OCc4cccc(F)c4)c(Cl)c3)c2c1	inactive	inactive	inactive
NC1=N[C@H]2[C@H](CS[C@H]2CCCCC(=O)O)N1	inactive	inactive	–
CC(C)(N)c1ccc(-c2nc3ccccc3nc2-c2ccccc2)cc1	inactive	15.1 µM (active)	inactive
Oc1cc(-c2nc(-c3ccccc3)[nH]c2-c2ccncc2)ccc1Cl	inactive	0.756 µM (active)	inactive
COC[C@H](NC(=O)c1cnc(C)s1)C(=O)N[C@@H](COC)C(=O)N[C@@H](Cc1ccccc1)C(=O)[C@@]1(C)CO1	inactive	inactive	inactive
COc1ccc(Nc2cc(-c3cnc(N)nc3)nc(N3CCOCC3)n2)cn1	inactive	inactive	inactive
CCOC(=O)N1CCN([N+]([O-])=NOc2ccc([N+](=O)[O-])cc2C#N)CC1	inactive	inactive	inactive
Oc1cc2c(cc1O)C1c3ccc(O)c(O)c3OCC1(O)C2 (centres undefined)	inactive	inactive	–
Cc1cnc(Nc2ccc(CN3CCOCC3)cc2)nc1Nc1cccc(S(=O)(=O)NC(C)(C)C)c1	inactive	9.52 µM (active)	inactive
Cc1cc(Nc2ncc3c(n2)N(C)C(=O)N(c2cc(NC(=O)c4cccc(C(F)(F)F)c4)ccc2C)C3)n(C)n1	–	–	inactive

Compound	Potency [1]	Potency [2]	outcome [3]
N#Cc1c(C2CCNCC2)cc(-c2c(O)cccc2OCC2CC2)nc1N	inactive	0.674 µM (active)	inactive
CCc1c(O)cc(O)c(C(=O)c2ccc(OCCN3CCOCC3)c(OC)c2)c1CC(=O)N(CCOC)CCOC	inactive	inactive	inactive
CC(C)Oc1ccc(C(=O)N[C@H](CNC(=O)CN(C)C)Cc2ccc(-c3cn4cccc([C@H](C)O)c4n3)cc2)cc1Cl	inactive	5.35 µM (active)	inactive
CCCCCCCCCCCCCCCC(=O)OC[C@@H](NC(=O)C(Cl)Cl)[C@H](O)c1ccc([N+](=O)[O-])cc1	inactive	inactive	inactive
C#Cc1cccc(Nc2ncnc3cc(OCCOC)c(OCCO)cc23)c1	inactive	8.49 µM (active)	inactive
NC(=O)c1cccc(-c2cccc(OC(=O)NC3CCCCC3)c2)c1	inactive	inactive	inactive
CN1CCc2c(c3ccccc3n2Cc2ccc(C(=O)NO)cc2)C1	inactive	7.56 µM (active)	inactive
CCc1nc(-c2cccc(C)c2)c(-c2ccnc(NC(=O)c3ccccc3)c2)s1	inactive	inactive	inactive
CC(O)(C#Cc1ccc2c(c1)N(c1nc(N)ncc1Cl)CC2)c1nccs1 (centres undefined)	inactive	9.52 µM (active)	inactive
Cn1cc(-c2ccc3ncc(Cc4ccc5ncccc5c4)n3n2)cn1	inactive	12 µM (active)	–
Cc1noc(-c2ccc(CSCCC(=O)O)cc2)c1NC(=O)OC(C)c1ccccc1Cl (centres undefined)	inactive	inactive	inactive
CN[C@@H]1C[C@H]2O[C@@](C)([C@H]1OC)n1c3ccccc3c3c4c(c5c6ccccc6n2c5c31)C(=O)N[C@H]4O	–	–	inactive
CC[C@H](CC[C@@H](C)[C@H]1CC[C@H]2[C@@H]3CC=C4C[C@@H](O)CC[C@]4(C)[C@@H]3CC[C@]12C)C(C)C	–	–	inactive
CCOc1cc2c(c(F)c1OCC)C(=N)N(CC(=O)c1cc(N3CCOCC3)c(OC)c(C(C)(C)C)c1)C2	inactive	5.35 µM (active)	inactive
CS(=O)(=O)N1CCc2c(-c3cnc(N)nc3)nc(N3CCOCC3)nc21	inactive	inactive	inactive
O=C1CSC(=O)N1C(CCc1ccncc1)COc1ccc(-c2cccc([N+](=O)[O-])c2)cc1 (centres undefined)	inactive	inactive	inactive
O=C(O)CCCCC(CCSCc1ccccc1)SCc1ccccc1 (centres undefined)	–	–	inactive
